These results are taken from PubChem BioAssay AID504329 (Southern Research Specialized Biocontainment Screening …, 2011).

Each structure is given as a SMILES string. Where “and” joins values, the source holds several entries; their conditions need not be identical. Equal entries are not always repeated. Out of some 340,000 compounds screened, about 1,000 (0.29%) were called active. The list is a sample of the results. Results with a measured potency or affinity are listed apart. A number with no mark means an inactive call. Rule as the data show it: inconclusive = inhibition above about 27% without an active follow-up result; inactive = below that.

The nature of the experiment: H1N1 influenza NS1A inhibitors, functional cell based assay (AID 504329). The following applies: percent inhibition, at 12.5 µM, active compounds read high.
As for `O=C(c1cccc(C(F)(F)F)c1)C1CCCN(C(=O)c2cc(C3CC3)[nH]n2)C1` (stereo not given), the inhibition (commonly the change of the read-out against control, counted positive when it falls) was -9.76%.

Take `CS(=O)(=O)Nc1ccc(C(=O)Nc2ccccc2C(=O)NCc2ccco2)cc1`: the inhibition was -1.06%.

Turning to `O=C(CSc1ccccn1)N/N=C/c1cc([N+](=O)[O-])ccc1O`, the inhibition was 21.2%.

Turning to `O=C(N/N=C/c1cc([N+](=O)[O-])ccc1O)c1cc(-c2ccccc2)nc2ccccc12`, the inhibition was 15.9%.

`O=C(CCC(=O)Nc1ccc(Br)cc1)N/N=C/c1cc([N+](=O)[O-])ccc1O`: the inhibition is -1.12%.

As for `Nc1nnc(CC(=O)N/N=C/c2cc([N+](=O)[O-])cc(Br)c2O)s1`, the inhibition was 7.8%.

With `Cc1cc(C(=O)N/N=C/c2ccc([N+](=O)[O-])cc2)c2ccccc2n1`, the inhibition was 8.83%.

As to `O=C(Cn1cncn1)N/N=C/c1ccccc1Cl`, the inhibition is -0.24%.

On to `Nc1nnc(CC(=O)N/N=C/c2ccc([N+](=O)[O-])cc2)s1`, for which the inhibition is -6.47%.

For the molecule `O=C(Cn1cncn1)N/N=C/c1cccc2ccccc12`, the inhibition is -2.86%.

Consider `CC(OC(=O)C12CC3CC(CC(O)(C3)C1)C2)C(N)=O` (stereo not given), for which the inhibition was -5.93%.

Consider `Cc1cc(C)n(-c2ccc(C(=O)Nc3ccc(N4CCOCC4)cc3)cc2)n1`, for which the inhibition was -0.85%.

Turning to `CC(Oc1ccc(Cl)cc1Cl)c1nc(-c2ccc(NC(=O)c3ccncc3)cc2)no1` (stereo not given), the inhibition was 6.94%.

Turning to `CCOC(=O)N1CCN(S(=O)(=O)c2ccc(C)c(C)c2C)CC1`, the inhibition is -2.44%.

As to `C=C[C@@H]1CN2CCC1C[C@@H]2[C@@H](O)c1ccnc2ccc(OC)cc12` (stereo not given in full), the inhibition was -0.14% and 2.49%.

`CCCCOc1ccc(CCC(=O)N/N=C/c2ccco2)cc1`: the inhibition was -16.9%.

In the case of `O=c1c(-c2ccnn2-c2ccc(F)cc2)cnc2n1CCS2`, the inhibition was 11.8%.

As for `O=C(Nc1c2c(nn1-c1ccc(Cl)cc1)CS(=O)(=O)C2)C1CC1`, the inhibition was -8.81%.

Regarding `O=C(CSc1nnc(-c2ccc(Cl)cc2)n1-c1ccc(Cl)cc1)N/N=C/c1ccco1`, the inhibition was -4.44%.

Consider `O=C(N/N=C/c1ccc([N+](=O)[O-])cc1)c1cccc(N2CCCC2=O)c1`, for which the inhibition is -4.45%.

As to `COc1ccc(N2CC(C(=O)Nc3ccc([N+](=O)[O-])cc3Br)CC2=O)cc1` (stereo not given), the inhibition is -1%.

Regarding `O=C(N/N=C/c1cc(Br)ccc1O)c1cccc(N2CCCC2=O)c1`, the inhibition is -7.38%.

For `O=C1NCCCC1C(=O)N/N=C/c1ccccc1O` (stereo not given), the inhibition was 1.62%.

On to `COc1ccc(N2CC(C(=O)N/N=C/c3ccc([N+](=O)[O-])cc3)CC2=O)cc1` (stereo not given), for which the inhibition was 3.03%.

On to `O=C1NCCCC1C(=O)N/N=C/c1ccccc1[N+](=O)[O-]` (stereo not given), for which the inhibition is 4.74%.

As to `COc1ccc(Cl)cc1C(=O)NC1=NCCS1`, the inhibition is 3.24%.

`N#Cc1ccc(Oc2ncccn2)cc1`: the inhibition was -1.76%.

As for `CC(=O)Nc1ccc(S(=O)(=O)N(C)CC(=O)OCC(=O)c2cc(C)n(-c3ccc4c(c3)OCO4)c2C)cc1`, the inhibition was 4.97%.

Regarding `COc1cc(/C=C2\SC(=O)N(c3ccc(Cl)cc3)C2=O)cc([N+](=O)[O-])c1O`, the inhibition is -5.87%.

As to `COc1cc(/C=C2\SC(=O)N(Cc3ccc(F)cc3)C2=O)cc([N+](=O)[O-])c1O`, the inhibition is 26.1%.

As for `CCN(CC)c1ccc(C(=O)Nc2cccc(F)c2)cc1`, the inhibition is 0.06%.

As to `CCN(CC)c1ccc(NC(=O)c2ccc3c(c2)OCO3)cc1`, the inhibition was 21.3%.

For the molecule `Cc1cc(C(=O)OCC(=O)Nc2ccccc2C)c(C)o1`, the inhibition is -4.72%.

`Cc1c(N=C2C(=O)Nc3ccccc32)c(=O)n(-c2ccccc2)n1C`: the inhibition is 11%.

Regarding `Cc1c(N=c2scc(-c3ccccc3)n2C)c(=O)n(-c2ccccc2)n1C`, the inhibition was -5.38%.

Take `Cc1ccc(N2C(=O)CN(Cc3ccccc3)C2=S)cc1C`: the inhibition was -6.48%.

As for `O=[N+]([O-])c1cc(/C=N\Nc2ccccn2)ccc1Cl`, the inhibition is -4.08%.

In the case of `O=C(N/N=C/c1ccc(O)c([N+](=O)[O-])c1)c1ccncc1`, the inhibition was 13.6%.

As to `COc1ccc(CC(=O)Nc2cc(S(=O)(=O)N3CCOCC3)ccc2N2CCCC2)cc1OC`, the inhibition was 2.03%.

For `NC(=O)c1ccc(-c2c(-c3ccccc3)sc3ccccc23)cc1`, the inhibition is -3.51%.

Take `CCOC(=O)N1CCC(NC(=O)CCc2c(C)nc3c(c(C)nn3C(C)(C)C)c2C)CC1`: the inhibition was 0.25%.

In the case of `CNC(=S)NNc1nc(-c2ccccc2)c2cc(Cl)ccc2n1`, the inhibition is 8.4%.

With `Nc1c(Cl)ncnc1N/N=C/c1ccc(O)cc1`, the inhibition is -15.8%.

With `COc1ccc(/C=N/Nc2nccnc2Cl)c(OC)c1`, the inhibition is -10.3%.

For `Nc1c(Cl)ncnc1N/N=C/c1cccc(O)c1`, the inhibition was 17.6%.

Regarding `COc1ccc(/C=N/Nc2ncnc(Cl)c2N)cc1OC`, the inhibition is -17%.

On to `Nc1c(Cl)ncnc1N/N=C/c1ccnc2ccccc12`, for which the inhibition was -0.57%.

`COc1ccccc1/C=N/Nc1nccnc1Cl`: the inhibition is 4.08%.

As for `Cc1cccc(NC(=S)NCc2ccc(F)cc2)c1C`, the inhibition is -12.3%.

Consider `CN1CCN(c2ccc(CNC(=O)c3cc4ccccc4o3)cc2)CC1`, for which the inhibition was -11.5%.

Turning to `CCOC(=O)N1CCN(S(=O)(=O)c2ccc(C(=O)Nc3sc4c(c3C(N)=O)CC(C)(C)NC4(C)C)cc2)CC1`, the inhibition was -1.86%.

`O=C1NC(=Nc2ccccc2Br)SC1(CO)CO`: the inhibition is -3.43%.

Consider `COc1cccc(CNc2ccc(S(=O)(=O)Nc3nccs3)cc2)c1O`, for which the inhibition was -5.98%.

For `CC(=O)NC(CC(=O)O)c1ccccc1` (stereo not given), the inhibition is -5.66%.

Consider `O=C(c1cc(-c2ccc(Cl)cc2)nc2ccccc12)N1CCOCC1`, for which the inhibition is -19.9%.

Take `COc1ccc(OC)c(C2=NS(=O)(=O)N(C)C(C(=O)NCc3ccco3)=C2)c1`: the inhibition was -7.9%.

Regarding `COc1ccc(CN2CCN(c3ccccn3)CC2)cc1OCc1ccccc1`, the inhibition was 7.77%.

Consider `O=C(c1cccc2ccccc12)N1CCN(c2ccc([N+](=O)[O-])c(NCc3ccco3)c2)CC1`, for which the inhibition was 7.93%.

`CCc1nnc(NC(=O)c2cccc(C(=O)Nc3nnc(CC)s3)n2)s1`: the inhibition is -2.25%.

As to `CCc1nnc(NC(=O)c2cnccn2)s1`, the inhibition was -0.42%.

In the case of `CCSc1nnc(NC(=O)c2cccnc2Cl)s1`, the inhibition is -1.92%.

In the case of `CCSc1nnc(NC(=O)c2ccccc2)s1`, the inhibition was -12.7%.

As to `CC(=O)Nc1nnc(CCS(=O)(=O)c2ccc(C)cc2)s1`, the inhibition is -6.45%.

With `Cc1ccc(S(=O)(=O)CCc2nnc(NC(=O)c3cnccn3)s2)cc1`, the inhibition is -1.91%.

Consider `Cc1ccc(CNC(=O)CN2C(=O)CSc3ccc(S(=O)(=O)N4CCCCC4)cc32)cc1`, for which the inhibition is 2.97%.

As to `COC(=O)c1ccc(CNC(=O)c2coc3ccccc3c2=O)cc1`, the inhibition was -15.6%.

Turning to `O=C(COc1ccc(Cl)cc1)NC1CCSC1=O` (stereo not given), the inhibition was -5.86%.

Regarding `O=C1CC(NNc2nc3ccccc3s2)C(=O)N1c1ccccc1` (stereo not given), the inhibition is 2.74%.

Regarding `O=C(COC(=O)C1CCC1)c1c[nH]c2ccccc12`, the inhibition is -3.9%.

Regarding `CCn1c(=O)[nH]c2cc(C(=O)N3CCN(c4ccccc4)CC3)ccc2c1=O`, the inhibition is 5.52%.

Consider `COc1cc2c(cc1OC)CN(c1nc(CN3CCOCC3)nc3sc4c(c13)CCCC4)CC2`, for which the inhibition is 4.39%.

As to `O=C(NCC(c1ccco1)N1CCCCC1)c1ccc(S(=O)(=O)Nc2ccccc2)cc1` (stereo not given), the inhibition is -1.8%.

On to `COc1ccc(-n2ccnc(SCC(=O)NC3CCCCC3)c2=O)cc1`, for which the inhibition was -5.37%.

In the case of `CCc1cccc2sc(NC(=O)C3CC3)nc12`, the inhibition was -5.24%.

In the case of `Nc1c(C=C2C=CC(=O)C=C2)c(=O)nc2snc(SCc3ccccc3)n12`, the inhibition was 11.3%.

Turning to `C=CCOc1ccc(C(=O)c2ccccc2)c(OCC(=O)NC2(C#N)CCCC2)c1`, the inhibition was 5.71%.

Consider `COc1ccc2nc3cccc(OC)c3nc2c1`, for which the inhibition was -1.33%.

On to `COc1cccc2nc3cc(C)c(C)cc3nc12`, for which the inhibition is 1.36%.

As for `OC(CN1CCN(c2ccc(C(F)(F)F)cn2)CC1)c1ccccc1` (stereo not given), the inhibition was -15%.

Consider `CC(C)(C)N(Cc1ccccc1)C(=O)COC(=O)c1ccc(S(=O)(=O)N2CCOCC2)cc1`, for which the inhibition is -2.6%.

Consider `COc1ccc(C(=O)N/N=C(\c2ccccc2)c2ccccn2)cc1`, for which the inhibition is 6.37%.

Turning to `COc1ccc(Nc2cc(C)c3ccccc3n2)cc1`, the inhibition is -1.04%.

With `COc1cc(C2C3=C(CCCC3=O)Nc3[nH]n(-c4ccccc4)c(=O)c32)ccc1OC(C)=O` (stereo not given), the inhibition is 2.7%.

`Cn1c(C(=O)NCCCN2CCCCC2)cc2sccc21`: the inhibition was 8.28%.

Regarding `CC1CCN(CCCNC(=O)c2cc3sccc3n2C)CC1`, the inhibition was 4.97%.

In the case of `NCCCN1CCN(c2ccccc2)CC1`, the inhibition is 11.2%.

On to `COc1ccc(N2CCN(CCC(N)=O)CC2)cc1`, for which the inhibition was -4.44%.

Turning to `CC1(C)NC(=O)N(CC(=O)OCC(=O)c2ccc(F)cc2)C1=O`, the inhibition is -8.13%.

In the case of `CCOc1ccccc1N1CC(C(=O)Nc2cc(S(C)(=O)=O)ccc2Cl)CC1=O` (stereo not given), the inhibition was -5.65%.

`O=C(O)c1ccc(NCc2nc3ccccc3n2Cc2ccccc2)cc1`: the inhibition is 11.2%.

For the molecule `NNC(=O)c1sccc1OCc1ccc(Cl)cc1`, the inhibition was 0.97%.

`Cc1noc(C)c1S(=O)(=O)Nc1ccccc1N1CCOCC1`: the inhibition was 0.87%.

Regarding `O=C(CCNC(=O)c1ccc([N+](=O)[O-])cc1)Nc1nc2ccccc2[nH]1`, the inhibition was -0.35%.

In the case of `O=[N+]([O-])c1ccc(N=Nc2ccc(O)cc2O)cc1`, the inhibition was -9.68%.

In the case of `O=S(=O)(Nc1ccc(N=Nc2ccc(O)c3ccccc23)cc1)c1ccccc1`, the inhibition was 5.24%.
